Results with a measured potency or affinity are listed apart.

One assay concerns Klebsiella pneumoniae. The following applies: Concentration 20 uM; ASSAY_TEST Inhibition of Bacterial Growth; detection method Absorption (OD600); MEDIA CAMHB; plate type 384well; NBS; CORNING #3640; time 18 hr.
In the next assay the test system is Candida albicans. The following applies: 20 µM.
In a further assay the test system is Cryptococcus neoformans. The following applies: Concentration 20 uM; ASSAY_TEST Inhibition of Fungal Growth; detection method Resazurin; Absorption (OD600-OD570); plate type 384well; NBS; CORNING #3640. In general terms: The colour change of resazurin is a common sign of viable cells or microbes.

As to `CC1(COc2ccc(N3CCC(Oc4ccc(OC(F)(F)F)cc4)CC3)cc2)Cn2cc([N+](=O)[O-])nc2O1` (configuration not stated), the Inhibition was 19.71% in the assay with Klebsiella pneumoniae, 20.4% in the assay with Candida albicans and -2.75% with Cryptococcus neoformans.

On to `Nc1ncc(-c2cn[nH]c2)cc1-c1nc2cc(Cl)cnc2[nH]1`, for which the Inhibition with Klebsiella pneumoniae is 5.89%; with Candida albicans it was 4.36%; in the assay on Cryptococcus neoformans, -3.87%.

Turning to `Cc1cc(Cl)ccc1NC(=O)CCc1ccc(S(=O)(=O)NCC(C)C)cc1`, the Inhibition in the assay on Klebsiella pneumoniae was 8.81%; with Candida albicans, 1.81%; with Cryptococcus neoformans, -9.04%.

As for `COc1cc(-c2cc(-c3ccc(S(C)(=O)=O)cc3)cnc2N)ccc1O`, the Inhibition in the assay with Klebsiella pneumoniae was 7.56%; with Candida albicans it was 3.91%; in the assay with Cryptococcus neoformans, -7.2%.

Turning to `c1ccc(Oc2ccc(-c3cncc(-c4ccc5[nH]ccc5c4)n3)cc2)cc1`, the Inhibition is 5.9% with Klebsiella pneumoniae, 4.38% in the assay on Candida albicans and -8.14% in the assay with Cryptococcus neoformans.

For `COC(=O)c1ccc(F)cc1NS(=O)(=O)c1cccc(-c2cnn(Cc3ccccc3)c2)c1`, the Inhibition was 14.02% in the assay with Klebsiella pneumoniae, 6.83% with Candida albicans and 12.85% with Cryptococcus neoformans.

As to `COc1ccc(-c2cncc3ccc(C(=O)NCCCn4ccnc4)nc23)cc1`, the Inhibition in the assay with Klebsiella pneumoniae was 3.32%; with Candida albicans it was 4.61%; in the assay with Cryptococcus neoformans, -8.59%.

Take `COc1ccc(-c2onc(C(F)(F)F)c2-c2ccc(Cl)cc2)c(O)c1`: the Inhibition in the assay with Klebsiella pneumoniae was 9.85%; in the assay with Candida albicans, 2.64%; in the assay on Cryptococcus neoformans, 8.78%.

Regarding `CCc1ccc(S(=O)(=O)Nc2cc(CN3CCN(CCC(C)C)CC3)ccc2C)cc1`, the Inhibition with Klebsiella pneumoniae is 18.36%; with Candida albicans, 4.16%; in the assay with Cryptococcus neoformans, -6.26%.

Take `COc1ccc(-c2cc(NC(=O)c3ccc(F)cc3Cl)ccc2OC)cc1`: the Inhibition with Klebsiella pneumoniae was determined as 14.44%; in the assay with Candida albicans it was 5.2%; in the assay on Cryptococcus neoformans, 8.48%.

As to `Clc1ccc(-n2cc(COc3ccnc4ccccc34)nn2)cc1`, the values for the Inhibition in the assay with Klebsiella pneumoniae, in the assay on Candida albicans and with Cryptococcus neoformans were 12.62%, 3.14% and -4.84%, respectively.

For `CCOC(=O)c1c(NC(=O)c2c(F)c(F)c(F)c(F)c2F)sc(C(N)=O)c1C`, the Inhibition with Klebsiella pneumoniae is 11.9%; in the assay with Candida albicans, 5.2%; with Cryptococcus neoformans, -6.59%.

Turning to `CS(=O)(=O)Cc1nc2ccccc2oc1=O`, the figures for the Inhibition with Klebsiella pneumoniae, in the assay on Candida albicans and in the assay on Cryptococcus neoformans were 16.91%, 1.55% and -16.09%, respectively.

With `CC(C)(C)c1cnc(NC(=O)c2ccccc2O)s1`, the Inhibition was determined as 10.5% in the assay with Klebsiella pneumoniae, 11.6% with Candida albicans and 5.21% in the assay with Cryptococcus neoformans.

For the molecule `CC(C)(C)OC(=O)N1CCN(c2nccc(-c3ccc(-c4ccc(Cl)cc4)s3)n2)CC1`, the Inhibition was 5% in the assay on Klebsiella pneumoniae, 3.84% with Candida albicans and -6.76% with Cryptococcus neoformans.

As for `CN1CCCC1CCO[C@](C)(c1ccccc1)c1ccc(Cl)cc1.O=C(O)/C=C/C(=O)O` (some centres not stated), the Inhibition was 21.77% in the assay on Klebsiella pneumoniae, 1.54% in the assay on Candida albicans and -7.21% in the assay on Cryptococcus neoformans.

Consider `CS(=O)(=O)c1ccccc1C(=O)N(Cc1ccccc1)c1ccccc1`, for which the Inhibition in the assay on Klebsiella pneumoniae is 9.63%; in the assay with Candida albicans, 3.84%; with Cryptococcus neoformans it was -8.51%.

For `CC(C)(C)CN1C(=O)C(c2ccccc2)(c2ccccc2)N=C1N`, the values for the Inhibition with Klebsiella pneumoniae, in the assay with Candida albicans and in the assay with Cryptococcus neoformans were 14.16%, 3.38% and 1.98%, respectively.

Regarding `Cc1cc(C(=O)Nc2ccc(-c3ccccc3)cc2)no1`, the values for the Inhibition in the assay with Klebsiella pneumoniae, in the assay on Candida albicans and with Cryptococcus neoformans were 16.31%, 4.46% and -3.33%, respectively.

On to `Cc1cc(OCC(=O)Nc2ccc(C(C)C)cc2)n(C)c(=O)c1C#N`, for which the Inhibition was -7.95% in the assay with Klebsiella pneumoniae, 4.91% in the assay on Candida albicans and 4.44% in the assay with Cryptococcus neoformans.

Regarding `Cc1nnc(NC(=O)c2cn(-c3ccccc3)nc2-c2ccccc2C)o1`, the Inhibition in the assay on Klebsiella pneumoniae was 13%; in the assay with Candida albicans, 4.27%; in the assay on Cryptococcus neoformans, -7.03%.

Consider `CCCCN(CCCC)c1c(C#N)cc(S(=O)(=O)Nc2ccccc2)cc1C#N`, for which the results for the Inhibition in the assay on Klebsiella pneumoniae, in the assay on Candida albicans and in the assay on Cryptococcus neoformans were 5.16%, 3.66% and -9.03%, respectively.

Consider `CC[C@H](CO)NCCN[C@H](CC)CO.Cl.Cl`, for which the results for the Inhibition in the assay on Klebsiella pneumoniae, in the assay with Candida albicans and in the assay on Cryptococcus neoformans were 9.73%, 3.25% and 1.15%, respectively.

`Cc1ccc(C(=O)Nc2ccc(S(=O)(=O)O)c3cc(S(=O)(=O)O)cc(S(=O)(=O)O)c23)cc1NC(=O)c1cccc(NC(=O)Nc2cccc(C(=O)Nc3cc(C(=O)Nc4ccc(S(=O)(=O)O)c5cc(S(=O)(=O)O)cc(S(=O)(=O)O)c45)ccc3C)c2)c1` [SURAMIN]: the Inhibition was 17.11% in the assay with Klebsiella pneumoniae, 39.2% in the assay with Candida albicans and 2.45% in the assay with Cryptococcus neoformans.

In the case of `COc1cccc(CC(=O)N2CCC(n3c(C)nc4ccc(F)cc43)CC2)c1`, the Inhibition in the assay with Klebsiella pneumoniae is 12.2%; in the assay with Candida albicans, 3.01%; in the assay with Cryptococcus neoformans it was -4.62%.

Take `COc1ccc(-c2nc(-c3cccc(NC(=O)Cc4ccc(F)cc4)c3)no2)cc1OC`: the Inhibition in the assay on Klebsiella pneumoniae was 13.72%; in the assay on Candida albicans, 23%; in the assay on Cryptococcus neoformans, -5.03%.

Take `C[C@]1(O)C[C@@H](c2nc(-c3ccc4ccc(-c5ccccc5)nc4c3)c3c(N)nccn32)C1` [LINSITINIB]: the Inhibition with Klebsiella pneumoniae is 12.51%; in the assay on Candida albicans, 8.51%; in the assay with Cryptococcus neoformans, -8.41%.

With `Cl.c1ccc(C[C@@H]2CN(c3nccc(Oc4ccc(-n5ccnc5)cc4)n3)CCN2)cc1`, the results for the Inhibition in the assay on Klebsiella pneumoniae, in the assay with Candida albicans and in the assay with Cryptococcus neoformans were 13.63%, 3.57% and -6.59%, respectively.

Take `Cc1ccc2nc(C)c(-c3ccn(Cc4ccccc4)n3)n2c1`: the results for the Inhibition in the assay on Klebsiella pneumoniae, in the assay with Candida albicans and in the assay on Cryptococcus neoformans were 14.88%, 3.75% and -8.36%, respectively.

For orientation: Inhibition means the drop in the measured response relative to a control, in per cent.
